# System: Tyrosine-protein kinase ABL1 (Homo sapiens), P00519 [Q252H]
# Conditions: at 1 µM
row,SMILES,inhibition
1,Nc1ccc(C#Cc2cncnc2Nc2ccc(OCc3cccc(F)c3)c(Cl)c2)cc1,2.24%
2,COc1cc2ncn(-c3cc(OCc4ccccc4S(C)(=O)=O)c(C#N)s3)c2cc1OC,43.9%
3,NS(=O)(=O)c1ccc(NC=C2C(=O)Nc3ccc4ncsc4c32)cc1,56.3%
4,Nc1nccc(-c2c(-c3ccc(F)cc3)ncn2CCCN2CCOCC2)n1,6.74%
5,O=C1Nc2ccccc2/C1=C/Nc1ccc2[nH]c(=O)[nH]c2c1,26%
6,Cc1ccc(C(=O)NC2CC2)cc1-c1ccc2[nH]ncc2c1,2.09%
7,COC(=O)c1cncc(/C=C/c2c(C)cc(O)cc2C)c1,64.1%
8,COc1cc(Nc2nccc(-c3cnn4ncccc34)n2)cc(OC)c1,68.6%
9,COc1ccc2ncnc(Nc3ccc(OCc4ccccc4)cc3)c2c1,4.68%
10,CCn1c(-c2nonc2N)nc2ccc(F)cc21,3.17%
11,NC(=O)c1cccc(Nc2nccc(Nc3cccc(F)c3)n2)c1,53.9%
12,CN(C)C(=O)O[C@H]1CN[C@H](C#Cc2cc3ncnc(Nc4ccc(OCc5cccc(F)c5)c(Cl)c4)c3s2)C1,3.58%
13,COc1cc2ncnc(Nc3ccc(C)c(O)c3)c2cc1OC,81.8%
14,COc1cccc(-n2ncc3c(N/N=C/c4ccc(C)cc4)ncnc32)c1,81.4%
15,COC(=O)c1ccc2c(c1)C(=Cc1cc(Br)c(O)c(Br)c1)C(=O)N2,15.8%
16,Cc1ccc(Nc2ccnc(Nc3cccc(C(N)=O)c3)n2)cc1O,91.5%
17,NS(=O)(=O)c1ccc(-c2cc3ccncc3cc2OCc2ccccc2)cc1,4.61%

# System: Tyrosine-protein kinase ABL1 (Homo sapiens), P00519 [T315I]
# Conditions: at 0.1 µM
row,SMILES,inhibition
1,CN1CCN(C(=O)c2ccc(NC(=O)Nc3ccc(N(C)c4ccnc(Nc5ccc(CS(C)(=O)=O)cc5)n4)cc3)cc2)CC1,17.6%
2,CC(C)c1ccc2c(c1)NC(=O)/C2=N/Nc1ccc(S(N)(=O)=O)cc1,1.24%
3,C[C@@H](Oc1cc(-n2cnc3ccc(OC[C@@H](O)CO)cc32)sc1C(N)=O)c1ccccc1Cl,-0.17%
4,CN(C)CCCn1c(-c2nonc2N)nc2cnccc21,2.51%
5,O=C1Nc2ccc(-c3cccnc3)cc2C1=Cc1cc(Br)c(O)c(Br)c1,2.69%
6,CC(C)c1ccc(Nc2nccc(-c3cnn4ncccc34)n2)cc1,2.34%
7,N#Cc1cccc(Nc2nccc(-c3cnn4ncccc34)n2)c1,8.12%
8,Cc1ccc(NC(=O)CC2CC2)cc1-c1ccc(C(=O)NCC2CC2)cc1,2.14%
9,Cc1ccc2c(c1)/C(=N/Nc1ccc(S(N)(=O)=O)cc1)C(=O)N2,1.43%
10,CCS(=O)(=O)c1ccc(OC)c(Nc2nccc(N(C)c3ccc4c(C)n[nH]c4c3)n2)c1,3.83%
11,Nc1nccc(-c2c(-c3ccc(F)cc3)nn3cc(C(F)(F)F)ccc23)n1,0.42%
12,N#Cc1c(NC(=O)c2ccccc2F)sc2c1CCCC2,-0.91%
13,Cc1cc(Cl)cc2c1NC(=O)C2=NNc1ccc(S(N)(=O)=O)cc1,1.38%
14,c1ccc(Cc2nc3ccc(Nc4ncnc5ccccc45)cc3[nH]2)cc1,2.12%
15,Cc1ccc(O)cc1Nc1ccnc2ccc(S(C)(=O)=O)cc12,3.68%
16,COc1cc(/C=N/Nc2ncnc3c2cnn3C(C)C)ccc1O,9.92%
17,FC(F)(F)c1ccc(-c2nn3ncccc3c2-c2ccnc(Nc3ccc4c(c3)OCCO4)n2)cc1,1.73%

row,SMILES,inhibition
1,Nc1ccc(C#Cc2cncnc2Nc2ccc(OCc3cccc(F)c3)c(Cl)c2)cc1,1.6%
2,COc1cc2ncn(-c3cc(OCc4ccccc4S(C)(=O)=O)c(C#N)s3)c2cc1OC,6.41%
3,NS(=O)(=O)c1ccc(NC=C2C(=O)Nc3ccc4ncsc4c32)cc1,15%
4,Nc1nccc(-c2c(-c3ccc(F)cc3)ncn2CCCN2CCOCC2)n1,2.38%
5,O=C1Nc2ccccc2/C1=C/Nc1ccc2[nH]c(=O)[nH]c2c1,4.38%
6,Cc1ccc(C(=O)NC2CC2)cc1-c1ccc2[nH]ncc2c1,-2.71%
7,COC(=O)c1cncc(/C=C/c2c(C)cc(O)cc2C)c1,4.16%
8,COc1cc(Nc2nccc(-c3cnn4ncccc34)n2)cc(OC)c1,5.15%
9,COc1ccc2ncnc(Nc3ccc(OCc4ccccc4)cc3)c2c1,0.02%
10,CCn1c(-c2nonc2N)nc2ccc(F)cc21,3.34%
11,NC(=O)c1cccc(Nc2nccc(Nc3cccc(F)c3)n2)c1,1.3%
12,CN(C)C(=O)O[C@H]1CN[C@H](C#Cc2cc3ncnc(Nc4ccc(OCc5cccc(F)c5)c(Cl)c4)c3s2)C1,2.75%
13,COc1cc2ncnc(Nc3ccc(C)c(O)c3)c2cc1OC,16.5%
14,COc1cccc(-n2ncc3c(N/N=C/c4ccc(C)cc4)ncnc32)c1,5.28%
15,COC(=O)c1ccc2c(c1)C(=Cc1cc(Br)c(O)c(Br)c1)C(=O)N2,1.82%
16,Cc1ccc(Nc2ccnc(Nc3cccc(C(N)=O)c3)n2)cc1O,7.09%
17,NS(=O)(=O)c1ccc(-c2cc3ccncc3cc2OCc2ccccc2)cc1,1.65%

# Source: ChEMBL document CHEMBL1961873, “Compounds: GSK PKIS; Assays: Nanosyn kinase panel” (2012)
